Data taken from PubChem BioAssay.
Calls of active or inactive are those of the source.

Assays:
[1] = optical density shifts of acrAB sulA E. coli – strain DRC41, OD650, 48 h, E. coli filamentation inducer project, primary screen (AID 1152); details: higher = more signal, called active from +8 up or from −8 down;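 further: E. coli MC1000 strain DRC41 lacking acrAB efflux pump and sulA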
[2] = probe aLefty1 binding on compound microarray – biochemical, small-molecule microarray, 635/667 nm fluorescence, primary screen (AID 1153); details: higher = more signal;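 further: score merges spot fluorescence with signal-to-noise ratio from the scanned slide images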
[3] = plasmodial surface anion channel blockers, osmotic lysis – cell-based, P. falciparum Indochina, OD700, 1 h, primary screen (AID 1154); details: P. falciparum Indochina infected RBC osmotic lysis, higher = more signal, called active from +8 up or from −8 down
[4] = plasmodial surface anion channel blockers, osmotic lysis – cell-based, P. falciparum Indochina, OD700, 2 h, primary screen (AID 1155);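 further: lysis reports solute entry through the parasite surface anion channel PSAC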; details: P. falciparum Indochina infected erythrocytes, higher = more signal, called active from +8 up or from −8 down
[5] = changes in parasitized red cell lysis, either direction – P. falciparum Indochina, OD700, 3 h, PSAC antagonist project, primary screen (AID 1156); details: P. falciparum-infected erythrocytes, osmotic lysis, higher = more signal, called active from +8 up or from −8 down
[6] = plasmodial surface anion channel blockers, osmotic lysis – cell-based, P. falciparum Indochina, OD700, 18 h, primary screen (AID 1157); details: P. falciparum Indochina infected erythrocytes, osmotic lysis OD700, 18 h; higher = more signal, called active from +8 up or from −8 down
[7] = S6 kinase pathway phospho-S6 level changes – cell-based, A549, cytoblot, luminescence, serum-stimulated, primary screen (AID 1158); details: 5 h, higher = more signal;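 further: serum-stimulated A549 lung adenocarcinoma cells; signal is phosphorylated S6 detected by cytoblot immunostaining with HRP secondary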
[8] = target: NADPH oxidase 2 (Homo sapiens) (UniProt P04839); assay: compounds shifting NOX2 Amplex Red fluorescence – cell-based, HEK293-NOX2, PMA-stimulated, NOX inhibitor project, primary screen (AID 1159); details: 45 min, higher = more signal, called active from +8 up or from −8 down; further: test concentration not given here
[9] = target: NADPH oxidase 4 (Homo sapiens) (UniProt Q9NPH5); assay: compounds shifting NOX4 Amplex Red fluorescence – cell-based, HEK293-NOX4, tetracycline-induced, NOX inhibitor project, primary screen (AID 1160); details: HEK293-NOX4, Amplex Red H2O2 fluorescence, 45 min; higher = more signal, called active from +8 up or from −8 down
[10] = target: NADPH oxidase 5 (Homo sapiens) (UniProt Q96PH1); assay: compounds shifting NOX5 Amplex Red fluorescence – cell-based, HEK293-NOX5, NOX inhibitor project, primary screen (AID 1161); details: HEK293-NOX5, ionomycin, 45 min, higher = more signal
[11] = compound effects on lung adenocarcinoma cell viability – A549, calcein-AM fluorescence, 48 h, basal, profiling panel (AID 1162); details: higher = more signal; further: test concentration not given here
[12] = compound effects on differentiated 3T3-L1 adipocyte viability – cell-based, 3T3-L1 adipocytes, calcein-AM fluorescence, 48 h, basal, profiling panel (AID 1163); details: 3T3-L1 adipocytes viability, higher = more signal; further: test concentration not given here
[13] = compound effects on hepatocellular carcinoma cell viability – HepG2, calcein-AM fluorescence, 48 h, basal, profiling panel (AID 1164); details: higher = more signal; further: test concentration not given here
[14] = compound effects on multiple myeloma cell viability – MM1S, calcein-AM fluorescence, 48 h, basal, profiling panel (AID 1165); details: higher = more signal;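 further: viability of MM1S multiple myeloma cells under basal unstimulated conditions; test concentration not given here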
[15] = calcein-AM signal in unstimulated myeloma cells – cell-based, calcein-AM fluorescence, 48 h, PK04 Diversity Set, profiling panel (AID 1166); details: RPMI8226 myeloma viability, higher = more signal;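 further: cells grown under basal conditions without added stimulus; test concentration not given here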
[16] = JC-1 mitochondrial signal, unstimulated HepG2 cells – cell-based, JC-1 fluorescence, 24 h, 100 nL compound, profiling panel (AID 1167); details: HepG2 mitochondrial potential, higher = more signal; further: test concentration not given here
[17] = JC-1 mitochondrial signal, unstimulated adipocytes – cell-based, JC-1 fluorescence, 3T3-L1 adipocytes, 24 h, 100 nL compound, profiling panel (AID 1168); details: JC-1 mitochondrial fluorescence, higher = more signal, called active from +8 up or from −8 down; further: test concentration not given here
[18] = JC-1 mitochondrial signal, unstimulated myeloma cells – cell-based, JC-1 fluorescence, RPMI8226, 24 h, 100 nL compound, profiling panel (AID 1169); details: JC-1 mitochondrial potential fluorescence, higher = more signal; further: test concentration not given here
[19] = JC-1 mitochondrial signal, unstimulated MM1S myeloma – cell-based, JC-1 fluorescence, 24 h, 100 nL compound, profiling panel (AID 1170); details: MM1S mitochondrial potential, higher = more signal; further: test concentration not given here
[20] = resazurin metabolic signal in A549 cells – cell-based, resazurin fluorescence, 24 h, PK04 Diversity Set, profiling panel (AID 1171); details: A549 viability, higher = more signal, called active from +8 up or from −8 down; further: test concentration not given here

Sequence of NADPH oxidase 4 (Homo sapiens) (Q9NPH5 whole entry, looked up): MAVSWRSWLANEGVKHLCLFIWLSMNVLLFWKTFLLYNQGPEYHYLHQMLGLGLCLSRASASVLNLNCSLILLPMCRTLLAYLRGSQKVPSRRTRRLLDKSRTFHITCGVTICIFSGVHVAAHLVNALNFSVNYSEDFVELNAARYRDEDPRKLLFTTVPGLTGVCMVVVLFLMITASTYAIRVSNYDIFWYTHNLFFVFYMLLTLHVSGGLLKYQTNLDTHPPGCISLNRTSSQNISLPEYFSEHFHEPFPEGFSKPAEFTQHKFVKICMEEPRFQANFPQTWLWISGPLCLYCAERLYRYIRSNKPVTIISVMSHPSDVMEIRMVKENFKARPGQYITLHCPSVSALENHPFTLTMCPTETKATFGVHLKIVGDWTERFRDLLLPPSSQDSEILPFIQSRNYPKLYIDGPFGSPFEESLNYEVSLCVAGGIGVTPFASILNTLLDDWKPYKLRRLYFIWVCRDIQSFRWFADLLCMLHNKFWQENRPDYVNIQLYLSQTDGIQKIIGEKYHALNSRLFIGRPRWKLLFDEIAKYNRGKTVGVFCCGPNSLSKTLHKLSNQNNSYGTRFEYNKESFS
Sequence of NADPH oxidase 5 (Homo sapiens) (Q96PH1 whole entry, looked up): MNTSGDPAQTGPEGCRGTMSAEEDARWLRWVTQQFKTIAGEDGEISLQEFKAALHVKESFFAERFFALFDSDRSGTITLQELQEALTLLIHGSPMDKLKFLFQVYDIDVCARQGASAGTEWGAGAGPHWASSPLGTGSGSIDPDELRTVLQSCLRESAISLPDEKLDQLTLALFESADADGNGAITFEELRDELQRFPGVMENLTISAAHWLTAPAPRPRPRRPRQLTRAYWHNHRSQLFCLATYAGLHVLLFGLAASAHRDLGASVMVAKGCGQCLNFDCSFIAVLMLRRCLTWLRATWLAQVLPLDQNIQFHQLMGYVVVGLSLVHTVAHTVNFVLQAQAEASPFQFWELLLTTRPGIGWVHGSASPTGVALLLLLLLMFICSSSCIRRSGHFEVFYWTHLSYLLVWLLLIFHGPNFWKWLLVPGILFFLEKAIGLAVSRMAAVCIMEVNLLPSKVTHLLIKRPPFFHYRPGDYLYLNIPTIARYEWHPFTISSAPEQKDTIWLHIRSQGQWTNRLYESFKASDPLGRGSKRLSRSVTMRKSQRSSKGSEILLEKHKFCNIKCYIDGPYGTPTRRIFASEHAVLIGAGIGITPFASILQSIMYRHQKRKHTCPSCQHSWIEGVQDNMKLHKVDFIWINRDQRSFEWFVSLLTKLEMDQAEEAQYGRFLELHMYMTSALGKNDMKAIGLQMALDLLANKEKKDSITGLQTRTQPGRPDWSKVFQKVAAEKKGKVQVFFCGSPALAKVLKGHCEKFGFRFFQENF
Sequence of NADPH oxidase 2 (Homo sapiens) (P04839 whole entry, looked up): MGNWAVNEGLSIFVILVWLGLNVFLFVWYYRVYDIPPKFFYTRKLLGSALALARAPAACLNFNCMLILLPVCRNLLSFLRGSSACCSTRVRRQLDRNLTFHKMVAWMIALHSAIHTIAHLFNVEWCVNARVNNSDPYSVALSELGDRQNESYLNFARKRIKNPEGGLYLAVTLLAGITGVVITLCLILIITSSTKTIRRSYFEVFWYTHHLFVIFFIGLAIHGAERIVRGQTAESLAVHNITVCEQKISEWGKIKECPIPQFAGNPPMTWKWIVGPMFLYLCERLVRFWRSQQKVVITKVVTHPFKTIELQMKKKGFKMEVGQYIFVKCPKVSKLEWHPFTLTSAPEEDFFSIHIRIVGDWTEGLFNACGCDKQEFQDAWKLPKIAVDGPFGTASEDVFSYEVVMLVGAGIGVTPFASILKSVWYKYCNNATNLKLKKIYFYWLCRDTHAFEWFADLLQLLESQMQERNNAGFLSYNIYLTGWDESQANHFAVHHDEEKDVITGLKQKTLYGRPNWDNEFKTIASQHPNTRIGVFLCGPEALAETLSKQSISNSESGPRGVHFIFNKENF

Compound	z-score [1]	composite z-score [2]	z-score [3]	z-score [4]	z-score [5]	z-score [6]	z-score [7]	z-score [8]	z-score [9]	z-score [10]	z-score [11]	z-score [12]	z-score [13]	z-score [14]	z-score [15]	z-score [16]	z-score [17]	z-score [18]	z-score [19]	z-score [20]
C#CCCCON=C1[C@H]2CCn3c(=O)n(C)c(=O)n3[C@H]2[C@H](O)[C@@H]2O[C@H]12	0.117 (inactive)	0.126	-0.611 (inactive)	0.147 (inactive)	-0.354 (inactive)	0.0334 (inactive)	-0.0228	-0.0249 (inactive)	-0.124 (inactive)	0.71	0.0083	-0.421	0.716	-0.85	-0.801	0.398	0.206 (inactive)	-0.253	0.00711	-0.576 (inactive)
COC(=O)[C@@H]1CC[C@H](C)[C@@H](c2ccc(C)cc2)N1C(=O)c1ccc(C=NO[C@H](C)c2cn([C@@H]3COC[C@H]3O)nn2)cc1	0.153 (inactive)	0.109	22.6 (active)	3.19 (inactive)	0.615 (inactive)	1.52 (inactive)	-0.477	-0.166 (inactive)	0.124 (inactive)	0.196	0.278	-1.16	-0.482	0.673	-0.486	-1.12	-0.579 (inactive)	-0.916	-0.985	0.339 (inactive)
COc1ccc(O[C@H]2C=C[C@@H](c3ccccc3)O[C@@H]2CON=C(C)CCN2CCc3nc(-c4ccccc4)c(-c4ccccc4)cc3C2)cc1	-1.59 (inactive)	-0.101	2.48 (inactive)	1.25 (inactive)	0.855 (inactive)	0.71 (inactive)	-0.0313	0.168 (inactive)	0.00405 (inactive)	-0.434	0.437	0.133	0.59	-1.65	-0.439	4.95	-1.39 (inactive)	0.965	-0.214	0.621 (inactive)
C#CCCCON=C1C[C@@H](O)[C@@H](O)[C@@H]2[C@@H]3C(=O)N(Cc4ccccc4)C(=O)[C@@H]3CC[C@@H]12	0.292 (inactive)	-0.0479	0.564 (inactive)	0.579 (inactive)	-0.292 (inactive)	0.06 (inactive)	-0.507	-0.727 (inactive)	0.47 (inactive)	0.551	0.307	-0.198	-0.732	-0.488	0.199	0.793	0.89 (inactive)	-0.323	-0.467	0.37 (inactive)
C[C@@H]1CC[C@H]2C(=O)O[C@@H](Cc3ccccc3)CN2[C@H]1c1ccc(Br)cc1	-0.28 (inactive)	-0.148	2.26 (inactive)	0.935 (inactive)	0.277 (inactive)	0.563 (inactive)	-0.536	-0.251 (inactive)	-0.286 (inactive)	-0.621	0.442	0.185	0.828	-0.591	-0.323	-0.225	0.276 (inactive)	0.231	0.697	0.539 (inactive)
COC(=O)CC=C[C@@H](C)[C@@H](C=NO[C@@H]1O[C@H](COC(C)=O)[C@@H](OC(C)=O)[C@H](OC(C)=O)[C@H]1OC(C)=O)NS(=O)(=O)c1ccc(C)cc1	-0.673 (inactive)	-0.397	0.683 (inactive)	0.54 (inactive)	1.1 (inactive)	0.294 (inactive)	-0.448	0.837 (inactive)	0.968 (inactive)	0.569	-0.4	-0.387	-0.416	0.27	-1.81	-0.365	-1.39 (inactive)	-0.736	0.049	-0.251 (inactive)
O=c1n(Cc2cc3c(cc2Cl)OCO3)c(=O)n2n1CC[C@@H]1C(=NOC[C@@H](O)COCc3ccco3)[C@H]3O[C@H]3[C@@H](O)[C@@H]12	-0.289 (inactive)	0.175	0.0384 (inactive)	0.012 (inactive)	-0.258 (inactive)	-0.138 (inactive)	0.393	0.0338 (inactive)	-1.95 (inactive)	-0.278	-0.158	-0.322	0.105	0.0423	-0.552	-0.611	-1.6 (inactive)	0.0236	-0.211	-0.127 (inactive)
O=c1n(-c2ccccc2)c(=O)n2n1CC[C@@H]1C(=NOCc3ccccc3)[C@H]3O[C@H]3[C@@H](O)[C@@H]12	-0.422 (inactive)	-0.514	6.33 (inactive)	0.0311 (inactive)	0.349 (inactive)	0.425 (inactive)	-0.302	-3.43 (inactive)	-0.13 (inactive)	0.183	0.172	-0.915	0.251	-0.232	0.169	-0.406	-0.78 (inactive)	-0.0915	-0.531	-1.08 (inactive)
CON=C1[C@H]2CCn3c(=O)n(-c4ccccc4)c(=O)n3[C@H]2[C@H](O)[C@@H]2O[C@H]12	-1.04 (inactive)	-0.108	-0.713 (inactive)	-1.53 (inactive)	-0.801 (inactive)	-1.77 (inactive)	1.56	0.0197 (inactive)	0.3 (inactive)	1.26	0.828	0.384	0.739	-0.211	0.483	-1.17	1.86 (inactive)	0.391	0.68	-0.378 (inactive)
CCOC(=O)[C@H](Cc1ccccc1)NC(=O)CCC1CC(OC(=O)NCCc2ccc(F)cc2)CC2(CCCC(COC(=O)NCCc3ccc(Cl)cc3)O2)O1 (stereo not given in full)	0.0991 (inactive)	-0.0244	1.13 (inactive)	-0.525 (inactive)	0.056 (inactive)	0.126 (inactive)	0.406	0.526 (inactive)	0.311 (inactive)	1.13	-0.648	-0.224	-0.44	-1.91	-1.94	-0.0496	-0.305 (inactive)	0.158	-0.56	0.0031 (inactive)
CC(C)=NOC[C@@H](C)[C@H](OCc1ccccc1)C(C)C	0.287 (inactive)	0.103	0.641 (inactive)	0.503 (inactive)	0.795 (inactive)	0.39 (inactive)	0.453	0.409 (inactive)	-1.72 (inactive)	-1	0.108	0.311	-0.0481	-0.313	-0.556	-0.0858	0.0392 (inactive)	-0.279	0.503	-0.557 (inactive)
CCN1C(=O)[C@H]2[C@H]3[C@H](O)[C@H](O)CC(=NNC(=O)OCc4ccc(OC)cc4)[C@@H]3CC[C@H]2C1=O	-0.382 (inactive)	0.238	1.09 (inactive)	0.195 (inactive)	-0.703 (inactive)	0.181 (inactive)	0.117	-0.13 (inactive)	0.659 (inactive)	-0.0409	-0.241	-0.0397	-0.112	0.0505	-0.788	-0.586	-0.66 (inactive)	-0.232	-0.0402	0.247 (inactive)
O=C1[C@H]2[C@H]3[C@H](O)[C@H](O)CC(=NOC[C@@H](O)COCc4ccco4)[C@H]3CC[C@H]2C(=O)N1Cc1ccccc1	0.0413 (inactive)	-0.154	0.376 (inactive)	-0.599 (inactive)	-0.409 (inactive)	-1.53 (inactive)	1.43	-0.0116 (inactive)	0.967 (inactive)	0.0182	0.172	0.194	-1.46	0.455	-2.06	0.176	-0.161 (inactive)	0.714	-0.441	0.968 (inactive)
CO[C@H]1COC(=O)CC=C[C@H](C)COC(=O)[C@@H](C)NC(=O)CC=C[C@@H]1C	-0.447 (inactive)	0.0669	-0.499 (inactive)	-1.13 (inactive)	0.475 (inactive)	-2.08 (inactive)	1.27	0.157 (inactive)	0.148 (inactive)	-0.0359	-0.752	0.197	-1.46	0.735	-1.5	0.187	-0.546 (inactive)	-0.111	-0.609	0.0702 (inactive)
CCOC(=O)[C@H](CC(C)C)NC(=O)CCC1CC(OC(=O)NCc2cccc3ccccc23)CC2(CCCC(COC(=O)NCCCN3CCCC3=O)O2)O1 (stereo not given in full)	0.261 (inactive)	-0.177	0.51 (inactive)	0.936 (inactive)	0.662 (inactive)	0.295 (inactive)	0.285	1.51 (inactive)	0.133 (inactive)	-0.877	0.367	1.15	-0.839	-0.0471	-1.31	0.106	-0.636 (inactive)	-0.555	-1.15	0.489 (inactive)
